Only some compounds are listed: those with a hit (about 2.2% of all), similar ones and a draw of the others.
HIF act – HIF pathway transcriptional activation; U2OS HRE-luciferase reporter, luminescence; normalized: DMSO 0%, desferrioxamine 100%; activation, % at 7.5 µM (by protocol); 300,000 compounds, 0.32% hits; AID 1910;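 active = mean activation of at least 10% of the iron chelator positive control signal, with at least half of replicates also reaching 10%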
GalR3 antag – human GalR3 antagonism; AID 651719; HEK293 GalR3-CNG cAMP membrane potential fluorescence; galR3 body fused to GalR1 C-terminus; 360,000 compounds, 0.44% hits; O60755; inhibition, % at 3 µM;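 active = inhibition above the screen-wide average plus 3 SD, cut at about 13% in these data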;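 note: forskolin and galanin both at EC90 stimulate the cells; cAMP rise reported by CNG channel membrane potential dye signal; 0% = forskolin plus galanin with DMSO and 100% = forskolin alone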
Target sequence (O60755 1-299 limits assumed): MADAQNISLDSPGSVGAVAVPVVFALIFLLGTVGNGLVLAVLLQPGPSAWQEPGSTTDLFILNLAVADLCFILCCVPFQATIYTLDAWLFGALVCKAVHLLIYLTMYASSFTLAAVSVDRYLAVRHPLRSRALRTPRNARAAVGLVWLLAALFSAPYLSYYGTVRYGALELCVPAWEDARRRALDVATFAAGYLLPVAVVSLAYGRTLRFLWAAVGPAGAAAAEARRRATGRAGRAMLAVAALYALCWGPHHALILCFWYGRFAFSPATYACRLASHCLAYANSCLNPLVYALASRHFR
Hsp70 activator – Hsp70 transcriptional activation, primary screen; activation, % at 10 µM; HeLa Hsp70 promoter luciferase reporter, luminescence; scaled: vehicle 0, proteasome-inhibitor control 100%; 200,000 compounds, 0.04% hits;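 active = activation above the mean across all tested compounds plus 3 SD, cutoff set per campaign, cut at about 5.5% in these data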;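 note: 100% = MG132 at 30 µM as the positive control and 0% = DMSO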
GAA850 FXN act – frataxin GAA850 promoter activation; HEK293 lucGAA850 FXN promoter luciferase reporter, 24 h; percent of 10 µM SAHA response; activation, % at 6 µM; 360,000 compounds, 0.56% hits; AID 540364;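 active = activation above the average of all compounds screened plus 3 SD, cutoff fixed separately per campaign, cut at about 7.5% in these data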;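 note: 0% = DMSO wells and 100% = 10 µM SAHA wells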
SMARCA2 act – SMARCA2 function activation, primary screen; MG213 cells, MMTV-luciferase reporter, dexamethasone, overnight; activation, % at 9.1 µM; 370,000 compounds, 1% hits; in the data active = activation above about 7.8%;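 note: 0% = vehicle wells and 100% = reference activator wells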
* = called active by the depositor; · = not tested or not shown.

SMILES | HIF act | GalR3 antag | Hsp70 activator | GAA850 FXN act | SMARCA2 act
C=CCn1c(Cc2cccs2)nnc1SCC(=O)Nc1ccc(C)cc1 | · | · | · | · | -6
Cc1cc(NC(=O)CSc2nc3c(c(=O)n2-c2ccc(Cl)cc2)SCC3)no1 | 45* | -1 | 0 | -1 | 1
Cc1ccc(N=Nc2ccc(O)c3ncccc23)cc1 | 147* | 1 | 0 | 4 | 4
CN(C)CC(=O)N[C@@H]1C=C[C@@H](CC(=O)NCCN2CCCCC2)O[C@@H]1CO | · | -1 | · | · | 7.8*
COc1ccc(NC(=O)C(=O)NNC(=O)c2ccc(Cl)cc2Cl)cc1 | 512* | -7 | · | -2 | -2
COc1cccc(/C=N/NC(=O)CSCC(=O)Nc2ccccc2)c1O | 17* | -8 | 0 | -3 | -4
CCC1CCc2sc(C(=O)O)cc2C1 (stereo not given) | 65* | 2 | 0 | 0 | -1
C[C@@H]1COc2cc(Br)ccc2S(=O)(=O)N1Cc1cn(CCC2OCCO2)nn1 | · | · | · | · | -2
CN1C(=O)C[C@@](C#N)(C(=O)NCc2ccc3c(c2)OCO3)[C@H]1c1ccccc1 | · | · | · | · | 2
O=C(NCCSc1c[nH]c2ccccc12)c1ccc(Br)o1 | 16* | · | 0 | -1 | 3
CC1(NC(=S)Nc2ccc3ccccc3c2)CCS(=O)(=O)C1 (stereo not given) | 2 | 10 | · | 1 | -2
C#CCN1C(=O)[C@]2(OCCC=C[C@H]2C)c2cc(OC)ccc21 | · | -6 | · | · | -2
COc1ccc(NC(=O)C2CCN(S(=O)(=O)c3ccc4c(c3)CC(C)N4C(C)=O)CC2)cc1OC (stereo not given) | 678* | -9 | · | 1 | 0
COc1ccc(CCNC(=O)C(=O)Nc2nccs2)cc1OC | -2 | -7 | 0 | 1 | -4
Cc1ccc(NC(=S)NNC(=O)CSc2nnc(SCc3cccc4ccccc34)s2)cc1 | · | · | · | · | -2
O=C(CN1CCN(Cc2ccccc2Cl)CC1)N/N=C\c1ccccc1F | · | · | · | · | -2
COC(=O)[C@]12C[C@H](CC(=O)NCCCCc3ccccc3)C(=O)N(Cc3ccc(Cl)cc3Cl)C1=C[C@H](C(C)(C)C)O[C@@H]2C | · | · | · | · | -3
Cc1noc(C)c1COC(=O)c1ccc(F)c(S(=O)(=O)N2CCCCC2)c1 | 0 | 0 | 0 | 1 | -2
CC(=O)Nc1ccc2nc(NC(=O)COc3ccccc3C)sc2c1 | 12* | 3 | 0 | 1 | 3
CC(/C=N/NC(=O)C(O)c1ccccc1)=C\c1ccccc1 (stereo not given) | 2 | 3 | 0 | 7.8* | 2
COc1ccc(OC)c(CN2C(=O)CSCC2(C)c2nnnn2C2CCCC2)c1 (stereo not given) | · | · | · | · | -1
Cn1nc(C(F)(F)F)cc1C(=O)NC1CCCCCC1 | 237* | · | 0 | 0 | ·
O=C(CN1CCCCC1)N1CCCc2ccccc21 | 90* | -4 | 0 | -1 | 1
CCOc1ccccc1CN1CCN(S(C)(=O)=O)CC1 | 14* | -1 | 0 | 0 | -1
COc1cc(-n2c(C)nc3cc(C(=O)N4CCCCC4)ccc32)cc(OC)c1OC | · | · | · | · | -4
SMILES | HIF act | GalR3 antag | Hsp70 activator | GAA850 FXN act | SMARCA2 act
Cc1cc([N+](=O)[O-])nn1Cc1ccc(C(=O)N/N=C/c2ccc(O)cc2O)cc1 | 21* | -9 | -1 | -5 | -2
COc1ccc(C(=O)/C=C(\Nc2ccc(F)cc2)c2ccc(OC)cc2OC)c(OC)c1 | · | · | · | · | -1
Cc1cc(C)[n+](Cc2ccccc2)cc1C(N)=O | 21* | 1 | · | 2 | 0
CCOc1ccc2c(c1)c1nnc(SCC3CCCO3)nc1n2C (stereo not given) | 93* | 0 | 0 | 2 | 0
Cc1cc2c(nc1C)CCCN2S(=O)(=O)c1c(C)noc1C | · | -6 | · | · | -2
O=C(Nc1nc(-c2cccs2)cs1)c1ccc(S(=O)(=O)N2CCCCC2)cc1 | 0 | -3 | 0 | -2 | -8
Cc1cc(C)n(-c2ccc3cccc(NS(C)(=O)=O)c3n2)n1 | 52* | -4 | 0 | 1 | 1
COc1cccc(/C=N/NC(=O)CNC(=O)C(c2ccccc2)c2ccccc2)c1O | 14* | -9 | · | -3 | 0
O=C(NC1CCCC1)[C@@H]1CCCN1C(=O)[C@@H](NS(=O)(=O)c1ccc(F)cc1F)c1ccccc1 | · | -6 | · | · | -4
COC(=O)c1ccc(-c2ccc(/C=N/NC(=O)CC3(C)OCCCO3)o2)cc1 | 2 | -8 | 0 | 4 | 7.8*
COc1cc(/C=C/C(=O)c2ccc3c(c2)OCCO3)cc(Br)c1OCC(=O)N(C)C | 25* | -3 | · | -8 | -3
COc1ccc(CCNC(=O)COC(=O)CCC(=O)c2ccc(F)cc2)cc1OC | 299* | -6 | -1 | 2 | -1
c1ccc(Cn2c3ccccc3c3nnc(SCCN4CCCCC4)nc32)cc1 | 0 | -3 | · | -1 | 7.9*
Fc1ccccc1Cn1ccc2ccc(-c3ccc4ccn(Cc5ccccc5F)c4c3)cc21 | · | · | · | · | 2
C#CCNC(=O)C[C@H]1C(=O)N(Cc2ccc(OC)cc2)C2=CCCC[C@@]21C(=O)OCC | · | · | · | · | -4
COCc1cc(C)c2c(N)c(C#N)sc2n1 | 0 | 4 | 0 | 3 | 7.9*
S=C(NCc1cccc(Cl)c1)OC1CCC12CCC(c1ccccc1)CC2 (stereo not given) | · | · | · | · | -2
C=CCN1C(=O)c2n[nH]c(COC)c2C1c1ccc(F)cc1 (stereo not given) | · | -6 | · | · | -4
C=CCNC(=O)c1cnc2n(c1=O)CCS2 | 0 | -1 | 0 | -1 | 7.9*
O=C(NC1CCCC1)C(c1ccncc1)N(C(=O)c1csnn1)c1ccc(F)cc1 (stereo not given) | 0 | -6 | · | 1 | -1
COc1ccccc1-c1nnc(-c2ccc(N3CCOCC3)cc2)o1 | 4 | -1 | 0 | 6 | 2
CCOC(=O)N1CCC(NC(=O)CSCc2cnn(-c3ccccc3)c2-n2cccc2)CC1 | 0 | -5 | 0 | 8.3* | -4
CCCCNC[C@@]12CO[C@H](c3ccc(Cl)cc3)N1[C@@H](c1ccc(Cl)cc1)SC2 | · | · | · | · | -4
CCOCCCNC(=O)C1CCN(S(=O)(=O)c2cc3c(cc2Br)CCN3C(=O)CC)CC1 | · | · | · | · | -3
CCCCC(=O)Nc1ccc(NC(=O)CC)cc1OC | 18* | -1 | 0 | 2 | -5
SMILES | HIF act | GalR3 antag | Hsp70 activator | GAA850 FXN act | SMARCA2 act
CCN(CC)c1ccc(C=Nc2cccc(S(=O)(=O)N3CCOCC3)c2)c(O)c1 | · | -3 | · | -1 | 0
COc1ccccc1N=Nc1[nH]c2ccc(C)cc2c1O | 0 | -2 | 0 | 4 | 7.9*
CC(C)(C)c1ccc(C(=O)NC(=S)NCC2CCCO2)cc1 (stereo not given) | 0 | -5 | 0 | 1 | 2
O=C(N/N=C/c1cc(Cl)ccc1O)c1ccncc1 | 26* | -9 | · | -6 | -6
COc1cccc(-n2c(C)nnc2SCC(=O)Nc2ccccc2N2CCOCC2)c1 | 0 | -5 | -1 | 1 | 7.9*
CCC1CCCCN1Cc1c(O)ccc2c(=O)c(-c3ccccc3OC)coc12 (stereo not given) | 45* | -4 | · | -1 | -3

Source: PubChem
